In the library only some 2.1% were active in any assay of this set; here they are far more common.
GRP78 ERSR act = ER stress response induction in glioma; hit rate 0.02% among 420,000; U87-MG GRP78 promoter luciferase reporter, 16 h; Potency, µM, for the others: at the highest dose activation, most hits filed as activators; also: series mostly up to about 76 µM; % of control where 0% means no effect; nearly all actives have a fitted effect of over 35% in size
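Stably transfected U87-MG glioma cells carrying a GRP78-based luciferase sensor; 16 h compound incubation. Luminescence end-point read 10 min after Bright-Glo addition at room temperature.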
Mito fusion act = blocks mitochondrial division or promotes mitochondrial fusion; S. cerevisiae fusion-defective mutant growth rescue, CellTiterGlo 48 h; Potency, µM (series often up to 46.1 µM), inactives show top-dose growth rescue (activation), usual class: activators; hit rate 0.23% among 320,000; AID 485298; also: % of control where 0% means no effect; nearly all actives have a fitted effect of over 45% in size
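Compounds are tested for their ability to restore growth of mitochondrial fusion-defective yeast strains at non-permissive 37C in YPEG medium over 48 hours. Viability is quantified by luciferase luminescence.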
aSyn yeast inh = rescues yeast growth from alpha-synuclein toxicity; Yeast expressing alpha-synuclein, growth rescue, BacTiter-Glo, 24 h; Potency, µM (titrated, usually from 46.1 µM), for inactives: at the highest dose growth rescue (activation), hits mostly activators; hit rate 0.14% among 370,000; also: % of control where 0% means no effect; nearly all actives have a fitted effect of over 65% in size
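Galactose-induced alpha-syn yeast (OD600=0.02, raffinose-pregrown) + pinned cpd, 24 hr, 30 deg C; growth by BacTiter-Glo luminescence. Growth restoration scores as activation.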
TDP43 rescue = TDP-43 toxicity inhibition in yeast; TDP-43 expressing yeast growth rescue, BacTiter-Glo, 24 h; Potency, µM (highest dose often 46.1 µM), for inactives: at the top dose growth rescue (activation), most hits filed as activators; hit rate 1.8% among 410,000; also: % of control where 0% means no effect; nearly all actives have a fitted effect of over 50% in size
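Growth rescue of TDP-43-toxic yeast measured as ATP luminescence (BacTiter-Glo). Cells grown to mid-log in raffinose, induced in galactose at OD600=0.02, exposed to compound 24 hr at 30 deg C.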
AT treatment = potential ataxia-telangiectasia treatment. F2112 A-T fibroblasts, KAP-1 phosphorylation AlphaLISA; neocarzinostatin DNA damage 30 min before lysis. Potency, µM (top dose mostly 57.5 µM), for inactives: at the top dose activation, actives largely listed as activators. hit rate 0.19% among 320,000; also: % of control where 0% means no effect; nearly all actives have a fitted effect of over 45% in size
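ATM-like activity read as KAP-1 phosphorylation via AlphaLISA donor/acceptor antibody pairs after lysis and 6 hr at 25C. Cells were ATM-null patient fibroblasts (F2112, hTERT), dosed 60 min, then exposed to the DSB inducer NCS for 30 min.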
Abeta yeast res = compounds reversing amyloid beta toxicity in yeast; yeast expressing A-beta42, growth rescue, OD600, 48 h; response scale: 0% DMSO, 100% iron-clioquinol control; Potency, µM (doses to about 46.1 µM), usual class: activators; hit rate 0.063% among 410,000; AID 1347071; also: nearly all actives have a fitted effect of over 55% in size
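Growth rescue measured by 600 nm absorbance after 48 h yeast culture at 30 C with compound. Values normalized between DMSO and an equimolar ferric chloride plus clioquinol control.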
* = called active by the depositor; i = inactive; ? = inconclusive; · = no result given; ! = not active in a repeat; [ ] = dose if it differs, or a comment. Calls follow the shape of the dose curve; as a rule, active = well fitted curve in the direction sought with a large enough effect; inconclusive = small, poorly fitted or top-dose-only effect, or another doubt; inactive = no such curve, though single readings can be large; an effect the other way counts as inactive or inconclusive. Potency is read from the fitted curve at half-maximal effect.

SMILES | GRP78 ERSR act | Mito fusion act | aSyn yeast inh | TDP43 rescue | AT treatment | Abeta yeast res
COc1ccc(-c2ccc(CCC(=O)O)o2)cc1 | -10.9% | 2.5% | ? | 10µM* | 0.0% | i
Cc1ccc(NC(=S)NCc2ccc3c(c2)OCO3)cc1 | -3.4% | 5.3% | -3.0% | 22.4µM* | 2.1% | i
CC(C)CN1CCC2(CC1)CCN(C(=O)c1cnccn1)CC2 | -2.9% | · | · | · | · | ·
O=C(COC(=O)C1CCN(c2ccc(C(F)(F)F)cn2)CC1)NCc1ccccc1 | -0.6% | -2.1% | 0.5% | 22.4µM* | 2.6% | i
CC1(C(=O)O)CCCN(C(=O)C2(c3ccc(Cl)cc3)CCCC2)C1 (configuration not stated) | -3.1% | · | -7.7% | 17.8µM* | · | i
COc1ccc(S(=O)(=O)NCCc2csc3nc(-c4ccc(OC)c(OC)c4)nn23)cc1C | -0.5% | · | · | 13.6% | · | i
O=S(=O)(Nc1cccc2ccccc12)c1ccc2ccccc2c1 | -5.9% | · | 20µM* | · | · | ·
c1ccc(-n2c3ccccc3c3ccccc32)cc1 | 0.8% | -5.2% | -6.0% | -4.3% | 25.1µM* | i
Cc1nc(C)c(-c2csc(Nc3ccc(N)cc3)n2)s1 | 5.2% | -2.5% | -12.8% | 4.8% | -0.9% | i
COc1cc(OC)c(OC)cc1CN1CCOc2ccc(CN3C[C@@H](C)O[C@@H](C)C3)cc2C1 | -5.2% | · | · | · | · | ·
COc1ccccc1-c1ccc(C(=O)N2CCC(N3CCc4ccccc4C3)CC2)c(N(C)CC2COCCO2)n1 (configuration not stated) | -6.3% | · | · | · | · | ·
CC1=C(C(=O)Nc2cc(Cl)ccc2C)C2(CCCCC2)OC1=O | · | · | · | 35.5µM* | · | i
S=C(NCc1ccccc1)Nc1cccc(Cl)c1 | -0.8% | 0.5% | -10.9% | 28.2µM* | -0.9% | i
O=C(NCc1nnc2n1CCN(C(=O)/C=C/c1ccccc1)CC2)c1cccc(F)c1 | -3.7% | · | · | · | · | ·
O=S(=O)(NCCc1csc(-c2ccc(C(F)(F)F)cc2)n1)c1ccc2c(c1)OCCO2 | -4.6% | ? | -1.4% | 25.1µM* | -0.8% | ?
COc1ccccc1C(=O)Nc1nnc(-c2ccc3c(c2)CCCC3)o1 | -2.4% | 8.5% | ? | 17.8µM* | -11.8% | i
Cn1c(/C=C/c2ccc(Br)cc2)c([N+](=O)[O-])c(=O)n(C)c1=O | -8.1% | -13.8% | 0.0% | 20µM* | -1.2% | i
CC(C)(C)OC(=O)NCC(=O)Oc1cc2oc(=O)cc(-c3ccccc3)c2cc1Cl | -2.9% | 23.5% | 1.2% | ? | -3.6% | i
O=C(O)Cc1cccc(-c2cc(CCCCCCc3ccc(O[C@H]4O[C@H](CO)[C@@H](O)[C@H](O)[C@@H]4O)c(-c4cccc(CC(=O)O)c4)c3)ccc2O[C@H]2O[C@H](CO)[C@@H](O)[C@H](O)[C@@H]2O)c1 | -4.1% | · | · | · | · | ·
Cc1ccc(Cn2c(C)c(C(=O)NCc3ccc4c(c3)OCO4)sc2=O)cc1 | -2.2% | · | -1.9% | 25.1µM* | · | ?
Cc1ccc(-c2nc(C(=O)NCc3ccccc3Cl)c3n2CCCCC3)cc1 | -0.6% | · | 12.4% | 35.5µM* | · | i
CC(=O)c1ccc(Nc2ccc(-c3ccccc3F)nn2)cc1 | -1.2% | -5.5% | 7.0% | 22.9% | -4.4% | i
COC(=O)c1sc(=S)n(Cc2ccccc2)c1C | -4.0% | -3.4% | 2.3% | ? | -9.1% | i
COCCNC(=O)CSc1c2c(nc3ccc(Cl)cc13)CCCC2 | -10.9% | 17.8µM* | -7.6% | -3.1% | 3.2% | i
CCOc1ccc(NC(=O)Cn2c(=O)n(CCc3ccccc3)c(=O)c3c4c(sc32)CN(C(C)=O)CC4)cc1 | -0.9% | · | · | -14.5% | · | i
SMILES | GRP78 ERSR act | Mito fusion act | aSyn yeast inh | TDP43 rescue | AT treatment | Abeta yeast res
CCOC(=O)c1c(CN2CCOCC2)n(-c2ccccc2)c2cc(Br)c(OC)cc12 | -2.8% | -7.0% | -2.0% | 15.8µM* | 7.6% | i
CCCC(O)(c1ccccc1)C(CN1CCOCC1)c1ccccc1 (configuration not stated) | -2.1% | 20.0% | 4.0% | 0.4% | 12.3% | i
Cn1c(=N)n(CC(=O)c2ccccc2)c2ccccc21 | -13.5% | -4.9% | -3.1% | -12.9% | 5.1% | i
COc1ccc(N2CCN(C(=O)CCc3c(C)nc4cc(-c5cccc(F)c5)nn4c3C)CC2)cc1 | -6.9% | · | · | 10.6% | · | i
CC(=O)n1c2ccccc2c2ccccc21 | 2.3% | 2.5% | 3.8% | -3.8% | -3.0% | i
COc1cc(OC)cc(-c2c(-c3cccs3)c3cc(-c4ccc(CN5CCOCC5)cc4)ccc3n2C)c1 | 0.4% | · | -13.7% | 22.4µM* | 6.9% | i
Cc1cccc(-n2c(C)cc(C(=O)C(=O)Nc3ccccc3F)c2C)c1C | -5.5% | · | · | -16.8% | · | i
OC1(c2ccc3c(c2)CN(Cc2nccs2)CCO3)CCN(c2ccccc2F)CC1 | 2.2% | · | · | · | · | ·
COc1ccc(-c2nnc(NC(=O)c3ccccc3C)o2)cc1 | 0.1% | -14.6% | ? | ? | -27.0% | i
COc1ccc(S(=O)(=O)N(C(=O)c2ccncc2)c2ccc3oc4c(c3c2)CCCC4)cc1 | -3.0% | 11.2µM* | ? | 14.7% | 4.1% | i
CCc1ccc(Nc2ccc(C(N)=O)cc2[N+](=O)[O-])cc1 | 8.0% | ? | -6.6% | -8.3% | -1.2% | i
CC(C)CCNC(=O)/C=C/c1ccc(Br)cc1 | 8.0% | 6.1% | -10.0% | 22.4µM* | 4.2% | i
COc1ccc(CCNC(=S)NC(=O)c2ccccc2)cc1OC | -0.5% | -6.7% | 1.8% | 18.5% | 7.6% | i
CCc1ccc(S(=O)(=O)N(C(=O)c2ccncc2)c2ccc3oc(C)c(C(=O)OC)c3c2)cc1 | 3.2% | · | · | 20µM* | · | i
Cc1cccc(NC(=O)c2cc(S(=O)(=O)N(C)c3ccc(F)cc3)ccc2Cl)n1 | -3.3% | ? | -4.5% | 11.2µM* | 2.8% | i
COc1ccc(C(=O)NNC(=S)NC(=O)/C=C/c2cccs2)cc1 | -4.6% | -1.3% | 7.08µM* | ? | 6.4% | 8.91µM*
O=C(O)c1cc([N+](=O)[O-])ccc1NCc1ccccc1 | 5.5% | 6.0% | -1.5% | 17.7% | 1.7% | i
CN1C(=O)C2(N=c3ccccc3=N2)c2ccccc21 | -1.7% | 3.8% | 15.3% | 11.2µM* | 0.6% | i
COC(=O)C1CCN(Cc2ccc3c(c2)CN(C(=O)C2Cc4ccccc4O2)CCO3)CC1 (configuration not stated) | -6.9% | · | · | · | · | ·
CCC1CN(CCC(=O)N2CCCN(C(=O)c3ccco3)CC2)Cc2cc(OC)ccc2O1 (configuration not stated) | -2.4% | · | · | · | · | ·
CN1/C(=C/C(=O)c2nc(S(C)(=O)=O)ncc2Cl)C(C)(C)c2ccccc21 | -14.9% | -22.1% | 4.1% | 12.6µM* | -7.2% | i
CCCCCCCCN1C(=O)[C@H](CC(=O)N2CCN(C(=O)c3ccco3)CC2)C[C@@]2(C(=O)OC)CCCCC=C12 | · | · | 10.9% | 14.1µM* | · | i

Screens: PubChem, National Center for Advancing Translational Sciences (NCATS)
